AC50 data for one molecule are collected here from PubChem BioAssay AID2284183 (EPA ToxCast).

Broadly, the AC50 is the concentration at which the activity in the assay is half-maximal.

Each structure is given as a SMILES string. Activity calls are given as the source filed them. Rule for the calls: active = hit-call score of the fitted dose curve at least 0.9, where 1 is the maximum; inactive = score below 0.9.

For the experiment, the target named is human Tachykinin Receptor NK2 Agonism, TACR2 (gene 6865) (UniProt P21452). In words: ERF_TW_GPCR_hTACR2: Eurofins (ERF) G Protein-Coupled Receptor (GPCR) Radioligand Binding LeadHunter Assay for human Tachykinin Receptor NK2 Agonism. As for the experimental part: ERF_TW_GPCR_hTACR2 is a biochemical, single-readout assay that uses extracted gene-proteins in a cell-free assay. Measurements were taken 1.5 hour after chemical dosing in a 96-well plate. See NK2 Human Tachykinin GPCR Binding (Antagonist Radioligand) Assay, Panlabs.ERF_TW_GPCR_hTACR2 is an assay component calculated from the ERF_TW_GPCR_hTACR2 assay. It is designed to measure radioligand binding using a type of binding reporter as detected by scintillation counting with radiometry technology.Data from the assay component ERF_TW_GPCR_hTACR2 was analyzed at the assay endpoint, ERF_TW_GPCR_hTACR2, in the positive analysis fitting direction relative to DMSO as the negative control and baseline of activity. Using a type of binding reporter, loss-of-signal activity can be used to understand changes in radioligand binding as they relate to gene TACR2. To generalize the intended target to other relatable targets, this assay endpoint is annotated to the gpcr intended target family, where the subfamily is tachykinin.
Chain of human Tachykinin Receptor NK2 Agonism, TACR2 (gene 6865) (P21452 whole entry, looked up): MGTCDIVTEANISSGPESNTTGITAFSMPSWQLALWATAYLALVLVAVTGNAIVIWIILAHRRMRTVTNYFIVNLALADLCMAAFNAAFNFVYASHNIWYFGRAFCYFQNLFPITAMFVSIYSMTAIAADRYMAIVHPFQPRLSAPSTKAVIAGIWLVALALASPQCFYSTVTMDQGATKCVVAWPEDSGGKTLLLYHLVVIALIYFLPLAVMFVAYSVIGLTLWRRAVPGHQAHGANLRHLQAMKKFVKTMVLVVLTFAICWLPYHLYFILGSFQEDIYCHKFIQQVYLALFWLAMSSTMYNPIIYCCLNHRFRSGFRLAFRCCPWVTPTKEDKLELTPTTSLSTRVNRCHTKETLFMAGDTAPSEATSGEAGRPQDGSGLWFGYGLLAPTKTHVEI
Human recombinant neurokinin NK2 receptor expressed in CHO-hNK2 cells are used to prepare membranes in modified HEPES buffer pH 7.4. A 5 ug aliquot of membrane is incubated with 0.02 nM [125I]-Neurokinin A for 120 minutes at 25C. […] Membranes are filtered and washed, the filters are then counted to determine [125I]-Neurokinin A specifically bound. […]
For `O=C(/C=C/c1ccc(O)cc1)CC(=O)/C=C/c1ccc(O)cc1`, the AC50 is 1080 nM (active).
